Measured values: PubChem BioAssay AID1671193 (National Center for Advancing Translational Sciences (NCATS), 2021)
About 180 (0.12%) of roughly 150,000 compounds were called active. Another 6% or so got no clear call; they are omitted. Calls come from the whole dose curve; as a rule, active = well fitted cell-killing curve with a large enough effect; inconclusive = small, poorly fitted or top-dose-only effect, or effect the other way; inactive = flat fitted curve, though single readings scatter. For the sample, actives were picked, then their nearest neighbours and some compounds at random.

Test: GF-AFC viability counterscreen for inhibitors of alpha-synuclein gene (SNCA) expression; note: nearly all actives have a fitted effect of over 30% in size
Details: HEK-293-SNCA-luc viability, GF-AFC fluorescence, 24 h; series mostly up to 57.1 µM; activity change, negative = cytotoxicity: at the top concentration
Excerpt: Assay Submitter (PI): Daniel R. Scoles Ph.D.
Department of Neurology, University of Utah, Salt Lake City, Utah
Accumulation of alpha-synuclein is a main underlying pathological feature of Parkinson's disease (PD) and alpha-synucleinopathies, for which lowering expression of the alpha-synuclein gene (SNCA) is a potential therapeutic avenue. Using a cell-based luciferase reporter of SNCA expression we performed a quantitative high throughput screen (qHTS) of 155,885 compounds in dose response. The screening assay was generated using genome editing to insert the luciferase gene downstream and in frame of the SNCA gene in HEK-293 cells (1). A viability counterscreen using GF-AFC was used to eliminate cytotoxic and false positive compounds. After in silico analysis (clustering, removal of frequent hitter nuisance chemotypes), inhibitor compounds from the primary screen were selected for follow up and re-tested at 11-doses in the SNCA-luc cells (luciferase and GF-AFC confirmation), and in CMV-luc expressing cell line to flag general transcriptional repressors.
Described herein are the results of the GF-AFC viability counterscreen for SNCA inhibitors; inactivity (no decrease in fluorescence signal, not cytotoxic) is the desired output for this assay.
1. Dansithong, W., Paul, S., Scoles, D. R., Pulst, S. M., and Huynh, D. P. (2015) Generation of SNCA Cell Models Using Zinc Finger Nuclease (ZFN) Technology for Efficient High-Throughput Drug Screening. PLoS ONE 10, e0136930.
SEQUENCE No. (e.g., 1, 2, 3, etc.); […] (e.g., Cells, Incubation, Reagent, etc.); VALUE; DESCRIPTION
1; Cells; 4 uL; Dispense 1500 HEK-293-SNCA-luc cells/well into Greiner 1536-well white / solid bottom tissue culture treated plate. The plate was covered with metal lids with gas-exchange holes.
2; Incubate; 24 hours; Incubate at 37C, 5% CO2, 95% RH.
3; Compounds; 23 nL; Compounds and controls were transferred via a Kalypsys Pin Tool (Wako USA) equipped with a 1536-slotted pin array. The plate was covered with metal lids with gas-exchange holes.
4; Incubate; 24 hours; Incubate at 37C, 5% CO2, 95% RH.
5; Dispense; 1 uL; Dispense Gly-Phe-7-amino-4-trifluoromethylcoumarin (GF-AFC, prepared at 125 uM in PBS) was added. The plate was covered with metal lids with gas-exchange holes.
6; Incubate; 30 min; Incubate at 37C, 5% CO2.
7; Detector; Fluorescence; Measure fluorescence with ViewLux microplate reader (PerkinElmer) equipped with 405/10 excitation and 540/25 emission filters.
8; Dispense; 3 uL; Dispense ONE-Glo ([…]) lucifase detection reagent was added to each well. Plates were covered with metal lids with gas-exchange holes.
9; Incubate; 15 min; Incubate at room temperature.
10; Detector; Luminescence; Measure luminescence with ViewLux microplate reader (PerkinElmer) equipped with clear filters.
NOTES (numbers refer to sequence above)
1; HEK-293-SNCA-luc were cultured and suspended in phenol-red free DMEM (4.5 g/L glucose, 25 mM HEPES, cat #21063 (Thermo)).
3; Compounds were added to the assay plate in an 11-point intra plate dose response, 1:3 titration in DMSO with a final concentration range of […]. Vehicle-only plates, with DMSO being pin-transferred to every well, were inserted at the beginning of screening runs to confirm expected assay performance. Activity was normalized to wells containing medium only (-100% activity, full inhibition) and SNCA-luc cells treated with DMSO vehicle control (0% activity), contained on the same plate as test samples.
10; Signals were analyzed, and dose-response curves were fit using the Hill equation. Compounds in curve classes -1.1, -1.2, -2.1, -2.2 in the SNCA-luc assay were considered active. Compounds were eliminated from further consideration if also active (curve class -1.1, -1.2, -1.3, -1.4, -2.1, -2.2, -2.3, -2.4) in the GF-AFC cytotoxicity assay.
Potency is the fitted concentration of half-maximal effect.

Row | SMILES | activity change, negative = cytotoxicity | Potency
1 | O=C(NCc1ccc(F)cc1)N1CCC2(CC1)CC(OCC1CC1)CCO2 (configuration not stated) | 4.57% [at 12.5 µM] (inactive) | 
2 | COCCN1C(=O)CS(=O)(=O)C12CCN(C(=O)c1ccc(C)s1)CC2 | 20% (inactive) | 
3 | Oc1ccccc1CN1CCC(O)(c2csc(CN3CCN(c4ccccn4)CC3)n2)CC1 | -1.19% (inactive) | 
4 | O=C1CCC2(CCN(Cc3ccc4[nH]ccc4c3)CC2)CN1CCc1ccccc1 | -9.99% (inactive) | 
5 | O=C(NC1CCN(c2ccnc3ccnn23)C1)c1ccccc1F (configuration not stated) | 2.27% [at 87.6 µM] (inactive) | 
6 | CCCCS(=O)(=O)N1CCCC(Cn2c(C3CC3)nc3cccnc32)C1 (configuration not stated) | -2.74% (inactive) | 
7 | COc1ccc(-n2nc(C)c([C@@H]3C=C[C@@H](NC(=O)Nc4ccccc4)C3)c2C)cc1 | -21% [at 87.6 µM] (inactive) | 
8 | Cc1ccc(C(=O)N2CCC(C(=O)N3CCC(c4nc5ncccc5[nH]4)CC3)C2)cc1 (configuration not stated) | 0.717% (inactive) | 
9 | COc1ccc(-n2c(=O)c(C(=O)Nc3ccccc3Cl)nc3cccnc32)cc1 | 12.9% (inactive) | 
10 | COC(=O)[C@@H]1Cc2c([nH]c3ccccc23)[C@H]2C[C@@H](NCCN3CCOCC3)C[C@@H](c3ccccc3F)N21 |  | 28.2 µM (active)
11 | COc1ccc(-c2cc3c(nc2-c2ccccc2)nc(C(=O)NCCN(C)C)n3C)cc1OC | -13.2% (inactive) | 
12 | CC(C)c1nc(-c2ccc(OC3CCN(C(=O)CCc4nc5ccccc5[nH]4)C3)cc2)no1 (configuration not stated) | -18.1% (inactive) | 
13 | Cc1ccc(NC(=O)CN2CC3CC(C2)[C@H]2CCCC(=O)N2C3)cc1 (some centres not stated) | -2.58% (inactive) | 
14 | CC(C)C(=O)N1CCC2(CC1)OC(=O)N(Cc1ccccc1F)C2(C)c1ccccc1 (configuration not stated) | 7.41% [at 87.6 µM] (inactive) | 
15 | Cc1ccc(NC(=O)c2nc(S(=O)(=O)Cc3cccc(C)c3)ncc2Cl)cc1 |  | 28.2 µM (active)
16 | O=C(C1CCCC1)N1C[C@@H](CO)[C@H](c2ccncc2)C1 |  | 20 µM (active)
17 | OC1CN(Cc2ccccc2)CCN(C2CCN(c3ccccc3F)CC2)C1 (configuration not stated) | 4.08% (inactive) | 
18 | O=c1c2nc(OCc3ccc(-n4cccn4)cc3)ccc2ncn1Cc1ccccc1 | -18.7% [at 87.6 µM] (inactive) | 
19 | O=C(c1ccon1)N1CC[C@@H]2[C@@H](CCC(=O)N2CC2CCNCC2)C1 | 0.0233% (inactive) | 
20 | O=C(NCc1cccc(C(F)(F)F)c1)c1nn(CCOc2ccccc2)c2c1CNCC2 | -4.06% (inactive) | 
21 | CCOC(=O)C1CCCN(C(=O)C2CCc3nnc(CN[S+](C)(=O)[O-])n32)C1 (configuration not stated) | 0.593% (inactive) | 
22 | COC(=O)CNC(=O)C1CCCN1Cc1ccc(-c2cc(C)cc(C)c2)cc1 (configuration not stated) | 5.59% (inactive) | 
23 | CCOc1ccc(CC(=O)N2CCC(C3CCN(C(=O)NC)CC3)C2)cc1 (configuration not stated) | 6.55% [at 12.5 µM] (inactive) | 
24 | O=C1CC(c2ccccc2)N(Cc2cn[nH]c2-c2ccc(F)cc2)CCCCCN1 (configuration not stated) | -15.3% (inactive) | 

Row | SMILES | activity change, negative = cytotoxicity | Potency
25 | CN(C)c1cccc(-c2cnc(Nc3ccc(N4CCOCC4)cc3)c3c2CCO3)c1 | -24.4% [at 87.6 µM] (inactive) | 
26 | Cn1nccc1C(=O)NCCC1CCN(C(=O)Nc2ccccc2)CC1 | -3.2% (inactive) | 
27 | CC(=O)c1c(C)nn(C(C)CC(=O)N2C[C@H]3CC=CC[C@H]3C2)c1C (some centres not stated) | 2.51% (inactive) | 
28 | COc1ccc(C)cc1NC(=O)Nc1cccc(-c2ccc(N3CCCCC3)nn2)c1 | -0.192% (inactive) | 
29 | O=C(NCCC1CCN(C(=O)Nc2ccc(F)cc2)CC1)c1ccccn1 | 2.57% (inactive) | 
30 | CCc1ccc(NC(=O)Cn2ccn3nc4c(c3c2=O)CCCC4)cc1 | 2.41% (inactive) | 
31 | Cc1ccc(OCc2nc(C3CCN(C(=O)Cc4cccc(F)c4)CC3)no2)cc1 | -5.46% (inactive) | 
32 | Cc1ccc(CN2CCCN(Cc3ccncc3)C(c3ccccc3)CC(=O)NCC2)s1 (configuration not stated) | 1.35% (inactive) | 
33 | CCCCN(CC#Cc1ccccc1)C(=O)c1cc(=O)n(C)c(=O)n1C | -8.83% (inactive) | 
34 | CC(C)NC(=O)N1CC(Oc2ccc(-c3noc(-c4cccnc4)n3)cc2)C1 | -29.9% (inactive) | 
35 | O=C(c1ccc(F)cc1)N1CCC(C(=O)N2CCC(c3ccccc3)CC2)CC1 | 0.64% (inactive) | 
36 | COc1cc(CNCCOc2ccccc2)ccc1OCC(O)CN1CCOCC1 (configuration not stated) | -10.6% (inactive) | 
37 | Cc1cccc(N2Cc3c(NCCCN4CCCCC4)ncnc3N(C)CC2=O)c1 | 6.15% (inactive) | 
38 | O=C1CCC2(C(=O)NCc3cccc(F)c3)CCC=C2N1C1CCCC1 (configuration not stated) | -14.6% (inactive) | 
39 | CN(Cc1cccnc1)C1CN(C(=O)Nc2ccccc2F)C1 | -21% (inactive) | 
40 | Cc1ccc(CN2CCCCCNC(=O)[C@H]3C[C@H](C(=O)N4CCc5ccccc5C4)C[C@H]32)o1 | 3.43% (inactive) | 
41 | O=C(NCc1ccccc1F)c1nc2cccnc2n(C2CC2)c1=O | -13.2% [at 87.6 µM] (inactive) | 
42 | O=C1C2CN(Cc3ccc4[nH]ccc4c3)CCC2OCCN1Cc1ccccc1F (configuration not stated) | -5.56% [at 87.6 µM] (inactive) | 
43 | C[C@@H](c1ccccc1)N(C)C(=O)c1cc(COc2cccc(F)c2)[nH]n1 | -5.67% (inactive) | 
44 | c1cn(-c2ccc(N3CCCCCC3)nc2)c(-c2cc3n(n2)CCCNC3)n1 | 7.54% (inactive) | 
45 | CC(C)Cn1c(=O)c(C(=O)NCc2ccccc2Cl)nc2cccnc21 | -0.216% (inactive) | 
46 | O=C([C@H]1CCCN1C(=O)c1ccc(Cl)nc1)N1CCCC(c2nc3ccncc3[nH]2)C1 (some centres not stated) | -7.77% (inactive) | 
47 | COc1ccc(NC(=O)N2CCCC(Cc3noc(-c4ccccc4)n3)C2)cc1 (configuration not stated) | -21.5% (inactive) | 
